Experimental findings from the antibiotic and cytotoxicity screens of Wong et al. (2023) are described below.

Structures are written as SMILES. Screen size: about 39,000 compounds; about 1,500 (3.8%) were called active. Many of the other results were omitted from the sample, so actives are more common in it than they were.

This assay deals with HSkMC (human skeletal muscle cells). Put plainly: cytotoxicity call (relative viability < 0.9). The settings on record: 10 µM.
With `Cc1noc(C)c1NC(=O)Nc1ccc2c(c1)C(=O)N([C@@H](C)CO)C[C@H](C)[C@@H](CN(C)Cc1ccc(C(=O)Nc3ccccc3N)cc1)O2`, the cytotoxicity call was “inactive”. For `CN(C)CC(=O)N[C@@H]1CC[C@H](CC(=O)NCCN2CCCCC2)O[C@H]1CO` the value was “inactive”; for `C[C@@H]1CN([C@@H](C)CO)C(=O)Cc2cc(NC(=O)C3CCCCC3)ccc2O[C@H]1CN(C)Cc1ccc(Oc2ccccc2)cc1`, “inactive”; for `COc1ccc(-c2cnc3c(c2)C(=O)N([C@@H](C)CO)C[C@H](C)[C@H](CN(C)C(=O)Cc2ccccn2)O3)cc1`, “inactive”. Consider `CN[C@@H]1[C@@H](C)O[C@@H](O[C@H]2[C@H](C)O[C@@H](O[C@@H]3/C(C)=C/C[C@@H]4C[C@@H](C[C@]5(C=C[C@H](C)[C@@H](C(C)C)O5)O4)OC(=O)[C@@H]4C=C(C)[C@@H](O)[C@H]5OC/C(=C\C=C\[C@@H]3C)[C@]54O)C[C@@H]2OC)C[C@H]1OC`, for which the cytotoxicity call was “active”.

Turning to `O=C(CCCCC(=O)N/N=C/[C@H](O)[C@@H](O)[C@H](O[C@@H]1O[C@H](CO)[C@H](O)[C@H](O)[C@H]1O)[C@H](O)CO)NO`, the cytotoxicity call was “inactive”. For `C[C@@H]1O[C@@H](O[C@H]2[C@H](O[C@H]3[C@H](O)[C@@H](C(=O)O)O[C@@H](O[C@H]4CC[C@]5(C)[C@H]6CC[C@]78OC[C@@]9(CCC(C)(C)C[C@@H]97)[C@H](O)C[C@@]8(C)[C@]6(C)CC[C@H]5C4(C)C)[C@@H]3OC3O[C@H](CO)[C@@H](O)[C@H](O)[C@H]3O)O[C@H](CO)[C@H](O)[C@@H]2O)[C@H](O)[C@H](O)[C@H]1O` (stereo partly specified) the value was “active”; for `CCCCCN1CC=C[C@@]23O[C@@H]4C=CCOC(=O)[C@@H]4[C@H]2C(=O)N([C@@H](C)CO)[C@@H]3C1=O`, “inactive”. On to `CCNC(=O)C[C@@H]1C=C[C@H](NC(=O)C2CC2)[C@@H](CO)O1`, for which the cytotoxicity call was “inactive”. For `CN(C)C(=O)C[C@H]1C=C[C@@H](NC(=O)C2CC2)[C@@H](CO)O1` the value was “inactive”; for `CC(=O)N[C@H]1[C@H](O[C@H]2CC[C@]3(C)[C@H]4CC=C5[C@@H]6CC(C)(C)CC[C@]6(C(=O)O[C@H]6OC[C@@H](O)[C@@H](O)[C@@H]6O)[C@@H](O)C[C@@]5(C)[C@]4(C)CC[C@H]3C2(C)C)O[C@H](CO[C@H]2OC[C@@H](O)[C@@H](O[C@H]3OC[C@@H](O)[C@@H](O)[C@@H]3O)[C@@H]2O)[C@@H](O[C@@H]2O[C@@H](C)[C@H](O)[C@@H](O)[C@H]2O[C@@H]2O[C@@H](C)[C@H](O)[C@@H](O)[C@H]2O)[C@@H]1O`, “inactive”; for `C[C@H]1O[C@@H](O[C@H]2[C@@H](O)C[C@H](O[C@H]3[C@@H](O)C[C@H](O[C@H]4CC[C@@]5(C)[C@H](CC[C@@H]6[C@@H]5C[C@@H](O)[C@@]5(C)[C@@H](C7=CC(=O)OC7)CC[C@]65O)C4)O[C@@H]3C)O[C@@H]2C)C[C@H](O)[C@@H]1O`, “active”. For `C[C@H]1O[C@@H]2[C@H](O[C@@H]1C)N(S(C)(=O)=O)CCN2S(C)(=O)=O` the value was “inactive”; for `CC[C@@H](C)[C@H]1O[C@@]2(CC[C@@H]1C)C[C@H]1C[C@@H](CC=C(C)[C@@H](O[C@H]3C[C@@H](OC)[C@@H](O[C@H]4C[C@@H](OC)[C@@H](O)[C@@H](C)O4)[C@@H](C)O3)[C@@H](C)C=CC=C3CO[C@H]4[C@@H](O)C(C)=C[C@@H](C(=O)O1)[C@]34O)O2.CO[C@H]1C[C@@H](O[C@@H]2[C@@H](OC)C[C@@H](O[C@@H]3C(C)=CC[C@@H]4C[C@@H](C[C@@]5(CC[C@@H](C)[C@H](C(C)C)O5)O4)OC(=O)[C@@H]4C=C(C)[C@H](O)[C@@H]5OCC(=CC=C[C@@H]3C)[C@@]45O)O[C@@H]2C)O[C@@H](C)[C@@H]1O`, “active”. Consider `CO[C@H]1C[C@@H](O[C@@H]2/C(C)=C/C[C@@H]3C[C@@H](C[C@]4(CC[C@H](C)[C@@H](C5CCCCC5)O4)O3)OC(=O)[C@@H]3C=C(C)/C(=N/O)[C@H]4OC/C(=C\C=C\[C@@H]2C)[C@]43O)O[C@@H](C)[C@@H]1O`, for which the cytotoxicity call was “inactive”. In the case of `CC1(C)CCC2(C(=O)O)CCC3(C)C(=CCC4C5(C)CCC(O)C(C)(C)C5CCC43C)C2C1` (stereo unspecified), the cytotoxicity call is “inactive”. For `CC[C@@H]1OC(=O)[C@H](C)[C@@H](O[C@H]2C[C@@](C)(OC)[C@@H](O)[C@H](C)O2)[C@H](C)[C@@H](O[C@@H]2O[C@H](C)C[C@H](N(C)C)[C@H]2O)[C@](C)(O)C[C@@H](C)/C(=N\OCOCCOC)[C@H](C)[C@@H](O)[C@]1(C)O` the value was “inactive”.

For `C[C@@H]1CN([C@@H](C)CO)C(=O)c2cc(NC(=O)Nc3ccccc3)ccc2O[C@@H]1CN(C)C(=O)Nc1ccc(C(F)(F)F)cc1`, the cytotoxicity call is “inactive”. In the case of `O=C(C[C@H]1C[C@H]2c3cc(NC(=O)c4ccc5c(c4)OCO5)ccc3O[C@H]2[C@@H](CO)O1)NCc1ccc(Oc2ccccc2)cc1`, the cytotoxicity call is “inactive”. The entry for `COc1ccc(NC(=O)Nc2ccc3c(c2)CC(=O)N([C@H](C)CO)C[C@H](C)[C@@H](CN(C)Cc2ccc(Cl)c(Cl)c2)O3)cc1` is “inactive”; for `COc1ccc(NC(=O)N(C)C[C@H]2Oc3c(NC(=O)Nc4ccc(C(F)(F)F)cc4)cccc3C(=O)N([C@@H](C)CO)C[C@H]2C)cc1` it is “inactive”; for `C[C@H](CO)N1C[C@H](C)[C@@H](CN(C)C(=O)Nc2cccc3ccccc23)Oc2ccc(NS(=O)(=O)c3ccc(F)cc3)cc2CC1=O` it is “inactive”.

Regarding `Cc1noc(C)c1NC(=O)N(C)C[C@H]1Oc2c(NC(=O)Nc3ccc(C(F)(F)F)cc3)cccc2C(=O)N([C@H](C)CO)C[C@H]1C`, the cytotoxicity call was “inactive”. For `CC1(C)CC[C@]2(C(=O)O[C@@H]3O[C@H](CO[C@@H]4O[C@H](CO)[C@@H](O)[C@H](O)[C@H]4O)[C@@H](O)[C@H](O)[C@H]3O)CC[C@]3(C)C(=CC[C@H]4[C@@]5(C)CC[C@H](O[C@@H]6OC[C@H](O)[C@H](O)[C@H]6O)C(C)(C)[C@@H]5CC[C@]43C)[C@@H]2C1`, the cytotoxicity call is “inactive”. Turning to `C[C@H]1CN([C@@H](C)CO)C(=O)c2cc(NC(=O)Nc3ccc(C(F)(F)F)cc3)ccc2O[C@@H]1CN(C)CC1CCCCC1`, the cytotoxicity call is “inactive”. The entry for `CC[C@@H](C)SSc1ncc[nH]1` is “active”.

As to `COc1ccc(NC(=O)CSC2=NC(C)=C(C(=O)Nc3nc4ccccc4s3)[C@H](c3ccco3)C2C#N)cc1` (stereo partly specified), the cytotoxicity call was “inactive”.

As for `C[C@@H]1CN([C@@H](C)CO)C(=O)c2cc(NC(=O)Nc3cccc4ccccc34)ccc2O[C@@H]1CN(C)Cc1ccc(Oc2ccccc2)cc1`, the cytotoxicity call was “active”. For the molecule `COc1ccc(NC(=O)Nc2ccc3c(c2)C(=O)N([C@H](C)CO)C[C@H](C)[C@H](CN(C)Cc2ccc(C(=O)Nc4ccccc4N)cc2)OCCCC[C@@H](C)O3)cc1`, the cytotoxicity call is “inactive”. Turning to `COc1cccc(NC(=O)N(C)C[C@@H]2Oc3cc(C#Cc4ccncc4)ccc3S(=O)(=O)N([C@H](C)CO)C[C@@H]2C)c1`, the cytotoxicity call is “inactive”. The entry for `C[C@H]1CN([C@@H](C)CO)C(=O)c2cccc(NC(=O)Nc3cccc4ccccc34)c2O[C@H]1CN(C)Cc1ccc(Oc2ccccc2)cc1` is “inactive”; for `C[C@H]1CN([C@@H](C)CO)C(=O)c2cccc(NC(=O)Nc3ccc4c(c3)OCO4)c2O[C@@H]1CN(C)C(=O)Nc1cccc2ccccc12` it is “inactive”.

For the molecule `C(=N\c1ccccc1)/c1ccc(Oc2ccccc2)cc1`, the cytotoxicity call was “inactive”. As for `COc1ccc(S(=O)(=O)Nc2ccc3c(c2)C(=O)N([C@@H](C)CO)C[C@@H](C)[C@@H](CN(C)S(C)(=O)=O)O3)cc1`, the cytotoxicity call was “inactive”. For `Cc1ccc(S(=O)(=O)Nc2ccc3c(c2)C(=O)N([C@H](C)CO)C[C@H](C)[C@H](CN(C)Cc2ccc(C(F)(F)F)cc2)OCCCC[C@@H](C)O3)cc1` the value was “inactive”; for `CC(C)c1onc(-c2c(Cl)cccc2Cl)c1COc1ccc(C=Cc2cccc(C(=O)O)c2)c(Cl)c1`, “inactive”; for `C[C@@H]1CCCCO[C@H](CN(C)Cc2ccc3c(c2)OCO3)[C@H](C)CN([C@@H](C)CO)C(=O)c2cc(NC(=O)Nc3ccc4c(c3)OCO4)ccc2O1`, “active”. For `CC(C)C#Cc1ccc2c(c1)O[C@@H](CN(C)C(=O)Cc1ccccn1)[C@H](C)CN([C@H](C)CO)S2(=O)=O` the value was “inactive”; for `C[C@@H]1CN([C@@H](C)CO)C(=O)Cc2cc(NS(=O)(=O)c3ccc(Cl)cc3)ccc2O[C@H]1CN(C)Cc1ccc(C(F)(F)F)cc1`, “inactive”. The entry for `C[C@@H]1CN([C@H](C)CO)C(=O)c2cc(NC(=O)Cn3cnnn3)ccc2O[C@@H]1CN(C)Cc1ccc(Oc2ccccc2)cc1` is “inactive”.

For `O=C(C[C@H]1C[C@@H]2c3cc(NS(=O)(=O)c4ccc(F)cc4)ccc3O[C@@H]2[C@H](CO)O1)NC1CCCCC1`, the cytotoxicity call was “inactive”. The entry for `COc1ccc(NC(=O)Nc2ccc3c(c2)C(=O)N([C@H](C)CO)C[C@H](C)[C@@H](CN(C)S(=O)(=O)c2c(C)noc2C)OCCCC[C@@H](C)O3)cc1` is “inactive”; for `O=C(CN1C(=O)c2cccc3cccc(c23)C1=O)N1CCN(CCN2C(=O)[C@@H]3[C@@H](C2=O)[C@@H]2C=C[C@@H]3C2)CC1` it is “inactive”. The entry for `Oc1c(Cl)cc(Cl)c2cccnc12` is “inactive”.

For the molecule `C[C@H]1CN([C@@H](C)CO)C(=O)c2cccc(NC(=O)c3cnccn3)c2O[C@@H]1CN(C)S(=O)(=O)c1cccs1`, the cytotoxicity call is “inactive”. The entry for `C[C@@H]1CN([C@H](C)CO)C(=O)c2cc(NC(=O)Nc3ccc(C(F)(F)F)cc3)ccc2O[C@H]1CN(C)S(=O)(=O)c1ccc(Cl)cc1` is “inactive”; for `C[C@@H]1CCCCO[C@H](CN(C)Cc2ccc(C(F)(F)F)cc2)[C@@H](C)CN([C@@H](C)CO)C(=O)c2cc(NS(=O)(=O)c3ccc(F)cc3)ccc2O1` it is “inactive”; for `O=C(C[C@@H]1CC=CCC[C@@H](Cc2ccc(F)cc2)C(=O)OC[C@H](Cc2ccccc2)NC1=O)NCCO` it is “inactive”. For `O=C(C[C@H]1CC[C@H]2[C@@H](COC[C@@H](O)CN2S(=O)(=O)c2ccccc2)O1)N1CCc2ccccc2C1` the value was “inactive”. Take `CC(C)(Sc1cc(C(C)(C)C)c(O)c(C(C)(C)C)c1)Sc1cc(C(C)(C)C)c(OC(=O)CCC(=O)O)c(C(C)(C)C)c1`: the cytotoxicity call was “active”. For `C[C@@H]1CN([C@@H](C)CO)C(=O)c2cc(NS(=O)(=O)c3ccc(Cl)cc3)ccc2O[C@@H](C)CCCCO[C@@H]1CN(C)Cc1ccc(C(F)(F)F)cc1` the value was “inactive”.
